Source: PubChem (National Center for Advancing Translational Sciences (NCATS))
An excerpt weighted towards active compounds, which were near 22% of everything screened.
Shiga inhibitor = blocks Shiga toxin action in Vero cells; Vero cells, Shiga toxin protein synthesis inhibition reporter; inhibition, % at 38.7 µM; actives 9.2% (n = 290,000); AID 2315; in the data active = inhibition mostly above about 28%, no sharp cut-off; inactive = mostly below about 43%; also: 0% is about no effect
Pf growth 96h = inhibits malaria parasite growth, 96 h; P. falciparum luciferase reporter growth, 96 h; actives 6.9% (n = 320,000); Potency, µM (top dose mostly 28.7 µM), without a hit: at the top dose activity change, negative = inhibition, usual class: inhibitors; also: potency is read from the fitted curve at half-maximal effect; % is scaled to controls: 0 for no effect and ±100 for the full control effect
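P. falciparum expressing integrated firefly luciferase, in erythrocytes at 2% hematocrit, 0.05% parasitemia, incubated with compounds 96 h at 37 C, 5% CO2. Growth inhibition read as loss of luminescence; two-generation exposure targets delayed-death apicoplast inhibitors.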
CHX counter = counter-screen for Shiga toxin inhibitors: cycloheximide protein synthesis inhibition. cell reporter, cycloheximide protein synthesis inhibition counterscreen. max response, %. actives 12% (n = 300,000); in the data active = max response mostly above about 13%, no sharp cut-off; inactive = mostly below about 14%; also: read at 38.3 µM for the half of the compounds with a filed dose; 0% is about no effect
Pf growth 48h = P. falciparum growth inhibition at 48 hours (one generation). P. falciparum luciferase growth in erythrocytes, 48 h. actives 5.9% (n = 310,000). Potency, µM (series often up to 28.7 µM), without a hit: at the highest dose activity change, negative = inhibition, actives largely listed as inhibitors. AID 504832; also: potency is read from the fitted curve at half-maximal effect; % is scaled to controls: 0 for no effect and ±100 for the full control effect
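Here the parasites carry a stable luciferase gene and grow inside erythrocytes in Albumax-based RPMI medium with compound for one erythrocytic cycle. Activity is scored as loss of luminescent signal.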
LmPK inh = LmPK (Leishmania mexicana) enzyme inhibition; Q27686; purified LmPK, Kinase-Glo ATP luminescence, 1 h; Potency, µM (titrated, usually from 57.5 µM), for the others: top-dose activity change, negative = inhibition, usual class: inhibitors; actives 0.37% (n = 290,000); AID 1721; also: potency is read from the fitted curve at half-maximal effect; % is scaled to controls: 0 for no effect and ±100 for the full control effect
Target sequence (Q27686 whole entry, looked up): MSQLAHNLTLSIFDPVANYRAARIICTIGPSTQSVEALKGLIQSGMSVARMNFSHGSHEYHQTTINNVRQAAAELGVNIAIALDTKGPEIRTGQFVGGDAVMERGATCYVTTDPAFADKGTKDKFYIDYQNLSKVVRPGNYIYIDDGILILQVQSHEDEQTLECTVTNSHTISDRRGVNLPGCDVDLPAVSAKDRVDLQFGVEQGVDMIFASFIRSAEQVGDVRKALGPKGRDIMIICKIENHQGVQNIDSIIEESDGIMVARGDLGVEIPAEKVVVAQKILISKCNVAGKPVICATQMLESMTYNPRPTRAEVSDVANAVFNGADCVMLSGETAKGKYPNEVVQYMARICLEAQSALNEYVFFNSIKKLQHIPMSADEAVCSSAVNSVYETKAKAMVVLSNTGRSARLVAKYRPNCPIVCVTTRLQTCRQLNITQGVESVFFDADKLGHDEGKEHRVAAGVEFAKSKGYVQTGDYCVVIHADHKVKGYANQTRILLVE
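In 50 mM imidazole pH 7.2 with 7 mM MgCl2, LmPK (0.1 nM) turned over PEP (0.5 mM) and ADP (0.1 mM) for 1 h at room temperature. Luciferase read-out of ATP.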
Numbers without * were called inactive; ? = inconclusive; . = no result given. Unless noted, calls follow the shape of the dose curve; as a rule, active = well fitted inhibition curve with a large enough effect; inconclusive = small, poorly fitted or top-dose-only effect, or another doubt; inactive = no such curve, though single readings can be large or run the other way.

SMILES	Shiga inhibitor	Pf growth 96h	CHX counter	Pf growth 48h	LmPK inh
Cc1ccc(C(=O)CN2CCN(c3ccccn3)CC2)c(C)c1	-7	?	7	18%	0%
O=C(c1cccc(C(F)(F)F)c1)C1CCCN(C(=O)C2CCOCC2)C1 (stereo not drawn)	4	5%	14*	-11%	0%
Cc1ccc(C(=O)NCCCN2CCOCC2)cc1N1CCCC1=O	14	1%	-3	-1%	2%
CCN(CC(=O)Nc1cccc(OC)c1)C(=O)c1ccc(C)s1	-4	29%	-2	.	-1%
CCOC(=O)C1CCCN(C(=O)c2ccc3c(c2)N(C)C(=O)/C(=C/c2ccccc2Cl)S3)C1 (stereo not drawn)	-2	0.41µM*	-2	?	-13%
COC(=O)c1ccc(Oc2nc(Nc3ccc(C)c(C)c3)nc(N(C)C)n2)cc1	13	.	13	?	-1%
O=C(NN=C1CCCC1)c1ccn[nH]1	104*	?	56*	109%	-1%
CCC1N=C(SC)NC(C)=C1C(=O)c1ccccc1 (stereo not drawn)	21	116%	2	0%	-2%
O=C(NN=C1CCCCCCCCCCC1)c1cccnc1	-3	0%	-2	0%	-2%
Cc1c(C(=O)N2CCCCC2)c(S(=O)(=O)NCc2ccc(N(C)C)cc2)c(C)n1C	3	0.83µM*	2	-5%	-4%
CC1Cc2ccccc2N1Cc1cccc([N+](=O)[O-])c1 (stereo not drawn)	-8	-2%	9	-10%	-4%
Cc1ccc(NC(=O)CSc2nnc(-c3ccncc3)o2)cc1C	1	-29%	-2	32%	0%
CC(=O)Nc1ccc(C(=O)NCC2(N3CCCCC3)CCCCC2)cc1	11	-5%	-1	-20%	-5%
COc1ccc(Cl)cc1NC(=O)CN1CCc2ccccc21	1	25%	-1	5%	0%
COc1ccc(OC)c(S(=O)(=O)N2CCN(c3c(C)cccc3C)CC2)c1	-1	4.7µM*	-2	?	1%
Oc1[nH]c2ccc(Br)cc2c1N=Nc1ccc(F)cc1	45	43%	14	35%	1%
CCN1CCn2c3c(c4cc(C)ccc42)CCCC31 (stereo not drawn)	40	55%	25*	8.3µM*	1%
OC1CCCN(c2c3c(nc4cc(-c5cccc(F)c5)nn24)CCCC3)C1 (stereo not drawn)	80*	?	57*	?	-5%
O=C(NCC1(N2CCOCC2)CCCCC1)c1cccc(S(=O)(=O)Nc2ccc(F)cc2)c1	.	?	.	10µM*	.
Cc1ccc(OCCSc2nc3ccccc3n2CC(=O)O)cc1C	-2	12µM*	-1	8%	1%
Nc1nonc1-n1nnc(C(=O)N/N=C/c2ccccn2)c1CNc1ccccc1	-4	?	15	-21%	14%
CC(C)Oc1ccc(/C=N/NC(=O)C(CSCc2ccccc2)NC(=O)c2ccc([N+](=O)[O-])cc2)cc1 (stereo not drawn)	2	?	0	12µM*	7%
Cc1ccccc1-n1ncc(C(C)NS(=O)(=O)c2ccccc2Cl)c1C (stereo not drawn)	-4	0%	-4	4%	-12%
Cc1c(C(=O)OCC(=O)Nc2ccc(C(N)=O)cc2)cccc1[N+](=O)[O-]	-11	21%	4	-5%	0%
C[C@H](NC(=O)c1ncn(Cc2ccccc2)c1C(=O)N[C@@H](C)c1ccccc1)c1ccccc1	.	8.3µM*	.	?	.
SMILES	Shiga inhibitor	Pf growth 96h	CHX counter	Pf growth 48h	LmPK inh
COC(=O)C1=C(NC(=O)c2ccccc2C)CCS1	25	6%	-3	8%	0%
CCc1ccc2nc(N3C(=O)c4oc5ccccc5c(=O)c4C3c3ccc(OC)c(OC)c3)sc2c1 (stereo not drawn)	-11	9%	1	5%	5%
O=C(c1cccc(Br)c1)N1CCN(C(=O)c2cccc(Br)c2)CC1	-8	?	-2	?	2%
C=CC1=C(C(=O)O)N2C(=O)[C@@H](NC(=O)C(N=O)c3csc(N)n3)[C@H]2SC1 (stereo partly drawn)	-4	2%	3	-11%	.
COc1ccccc1CNS(=O)(=O)c1ccc2c(c1)NC(=O)C(C)S2 (stereo not drawn)	-11	?	1	7%	-1%
CCCCCCCCCC(=O)NO	.	?	.	-11%	.
COc1ccccc1C(c1nnnn1CS(=O)(=O)c1ccc(C)cc1)N1CCSCC1 (stereo not drawn)	-19	100%	-5	9.3µM*	4%
CN1CCN(CC(=O)Nc2ccc(OCc3ccccc3)cc2)CC1	64	38%	36*	.	-1%
Cc1ccsc1-c1n[nH]c(=S)n1C1CCCCC1	12	6%	-2	-3%	8.9µM*
CC1=NNC(=O)C1CCC(=O)N/N=C/c1ccco1 (stereo not drawn)	14	?	-4	20%	-7%
O=C(COC(=O)Cc1ccccc1)Nc1cc(S(=O)(=O)N2CCCCC2)ccc1Cl	.	-15%	.	-26%	.
COc1ccc(N/C=C2\CCc3ccccc3C2=O)cc1	-4	14%	3	35%	13µM*
CCOCCCn1c(SCC(=O)Nc2cccc(S(=O)(=O)NC3=NCCCCC3)c2)nc2ccccc2c1=O	4	-10%	5	6.6µM*	2%
COc1cc2c(cc1O)CC1c3c(cc(O)c(OC)c3-2)CCN1C (stereo not drawn)	-16	-23%	-1	?	-2%
CC(C)(C)c1nn2cnnc2n(/N=C/c2ccccc2)c1=O	10	10%	1	7%	3%
O=C(O)c1cccc(S(=O)(=O)N(Cc2ccccc2)c2ccccc2)c1	22	-16%	-1	35%	5%
CC(NC(=O)c1ccc(C23CC4CC(CC(C4)C2)C3)cc1)C(=O)O (stereo not drawn)	-5	?	13	-18%	9%
O=C(Nc1ccc2[nH]ncc2c1)c1ccccc1Br	22	?	18*	36%	1%
CN1CCN(S(=O)(=O)c2cccc(C(=O)Nc3nc(-c4ccccc4)cs3)c2)CC1	30*	-71%	24*	.	2%
O=C(NCc1ccc(Cl)cc1)c1ccc2c(=O)n(CC3CCCO3)c(=S)[nH]c2c1 (stereo not drawn)	1	12µM*	-3	-29%	-3%
NC(=O)Oc1ccc(Cc2ccccc2)cc1	.	-18%	.	-2%	.
COC(=O)c1sccc1NC(=S)N1CCCC(C)C1 (stereo not drawn)	26	?	-3	12µM*	1%
Nc1c(-c2ccccn2)cnn1-c1nc(-c2ccc(F)cc2)cs1	54	125%	44*	55%	6%
COc1ccc(-c2n[nH]c(=S)n2C2CCCCC2)cc1	-16	.	-4	3%	4.5µM*
COc1ccc(OCC(=O)Nc2cc(OC)cc(OC)c2)cc1	-11	38%	-2	.	4%
